Where “and” joins values, the source holds several entries; their conditions need not be identical. Equal entries are not always repeated. Results filed as inconclusive are left out. More than one record can exist for a structure, and the calls need not agree. Calls of active or inactive are those of the source. Unless noted, calls follow the shape of the dose curve; as a rule, active = well fitted curve in the direction sought with a large enough effect in the repeat runs; inconclusive = weak or mixed curves; inactive = no such curve, though single readings can be large; an effect the other way counts as inactive or inconclusive.

Assay [1] can be described thus: qHTS assay for small molecule agonists of the p53 signaling pathway (AID 651631; calls by dose curve; also: nearly all actives have a fitted effect of over 15% in size; also: potency is read from the fitted curve at half-maximal effect). The gist of the method:
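p53RE-bla HCT-116 cells; compounds 16 h, 37 °C; LiveBLAzer B/G FRET substrate 2 h RT; fluorescence intensity read-out, qHTS format.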
A general note: qHTS replaces the single test concentration by a dilution series.

Assay [2] in a line: qHTS assay for small molecules that induce genotoxicity in human embryonic kidney cells expressing luciferase-tagged ATAD5 (AID 651632). Also: nearly all actives have a fitted effect of over 15% in size. Also: potency is read from the fitted curve at half-maximal effect. In short, it runs like this:
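ATAD5-luc HEK293T, 2,000 cells/well; cpd or DMSO pin-transferred; 16 hr, 37C/5% CO2; Amplite 30 min RT; luminescence.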

Assay [3] is described as follows: qHTS assay for small molecule agonists of the p53 signaling pathway - cell viability (AID 651633; calls by dose curve; also: nearly all actives have a fitted effect of over 30% in size; also: potency is read from the fitted curve at half-maximal effect). In short, it runs like this: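 p53RE-bla cells were treated with compound for 16 hours at 37 C. Cytotoxicity was then measured as CellTiter-Glo luminescence after 30 min at room temperature.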
Assay [4] in a line: qHTS assay for small molecules that induce genotoxicity in human embryonic kidney cells expressing luciferase-tagged ATAD5 - cell viability (AID 651634; calls by dose curve; also: nearly all actives have a fitted effect of over 25% in size; also: potency is read from the fitted curve at half-maximal effect). In short, it runs like this:
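Fluorescence from CellTiter-Fluor, reporting protease activity within live cells, served as the viability read-out. HEK293T cells carrying luciferase-tagged ATAD5 had been treated with compound for 15.5 hr at 37C.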

Assay [5] in a line: qHTS assay for small molecule disruptors of the mitochondrial membrane potential - cell viability (AID 720634; calls by dose curve;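 also: human HepG2 liver cancer cells; series mostly up to about 83 µM; nearly all actives have a fitted effect of over 20% in size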). The gist of the method:
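Cells: HepG2, 2,000/well, attached overnight. Compound 1 hr, 37 C/5% CO2. +m-MPI dye, +CellTiter-Glo 30 min RT. Readout: luminescence (ATP).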

Assay [6] in a line: qHTS assay for small molecule disruptors of the mitochondrial membrane potential (AID 720635). Also: potency is read from the fitted curve at half-maximal effect. The gist of the method:
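HepG2 cells exposed to compound 1 hr at 37C, then Mito-MPS dye 30 min. Ratio read of aggregate (540/590 nm) versus monomer (490/535 nm) fluorescence.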

Assay [7] is described as follows: qHTS assay to test for compound auto fluorescence at 590 nm (red) in HepG2 cells (AID 720674). In short, it runs like this: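 HepG2 cells, 2,000 per well in MEM with 10% FBS, attached overnight at 37 C, then got 23 nL compound or DMSO. After 1 hr at 37 C, 5% CO2, red fluorescence was read at 540/590 nm against Rose Bengal sodium as reference.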
Assay [8] in a line: qHTS assay to test for compound auto fluorescence at 535 nm (green) in HepG2 cells (AID 720675).
A short description of assay [9]: qHTS assay to test for compound auto fluorescence at 590 nm (red) in HEK293 cells (AID 720679). The gist of the method:
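Red autofluorescence, HEK293 cells: 2,000 cells/well; attach 4-5 hr 37C; add 23 nL cpd or DMSO; incubate o/n 37C 5% CO2; read Ex540/Em590; Rose Bengal sodium reference.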

A short description of assay [10]: qHTS assay to test for compound auto fluorescence at 460 nm (blue) in HEK293 cells (AID 720678). The gist of the method:
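Intrinsic compound fluorescence is recorded in live HEK293 cultures after overnight incubation at 37C, 5% CO2, using excitation 405 nm and emission 460 nm. Values are referenced to triamterene.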

As to `NC(=O)NC1NC(=O)NC1=O` (stereo not drawn), the Potency result in [1], in assay [2], in assay [3], in assay [4], in assay [5] and in assay [6] was “inactive” each time. In addition, the molecule was classed as inactive in [7], in assay [8] and in assay [9].

In the case of `CC(O)C(=O)O` (stereo not drawn), the Potency result in assay [1], in assay [2], in [3], in assay [4], in assay [5] and in assay [6] was “inactive” in each case. The result in [7], in [8] and in assay [9] was inactive.

For the molecule `Nc1ccc(S(=O)(=O)Nc2nccs2)cc1`, the Potency entry in assay [1], in assay [2], in assay [3], in assay [4], in assay [5] and in [6] was “inactive” each time. The outcome in assay [7], in assay [8], in assay [10] and in assay [9] was inactive.

With `CCCN(CCC)S(=O)(=O)c1ccc(C(=O)O)cc1`, the Potency entry in [1], in assay [2], in assay [3], in [4], in [5] and in [6] was “inactive” in each case. The molecule was called inactive in assay [7], in assay [8] and in assay [9].

`CCCCCCCCCCCCCCCC(=O)O`: the Potency result in assay [1], in assay [2], in [3], in assay [4], in assay [5] and in assay [6] was “inactive” each time. Also, the molecule was called inactive in assay [7], in assay [8], in [10] and in assay [9].

For the molecule `O=C(O)CCCCCCCC(=O)O`, the Potency entry in [1], in assay [2], in assay [3], in [4], in [5] and in assay [6] was “inactive” in each case. The molecule was classed as inactive in [7], in assay [8] and in [9].

As for `NC(=O)c1cnccn1`, the Potency result in assay [1], in assay [2], in [3], in assay [4], in assay [5] and in assay [6] was “inactive” in each case. Besides, the call in assay [7], in [8] and in [9] was inactive.

With `CC(C)(Oc1ccc(C2CC2(Cl)Cl)cc1)C(=O)O` (stereo not drawn), the Potency entry in [1], in assay [2], in assay [3], in [4], in assay [5] and in assay [6] was “inactive” in each case. The molecule was called inactive in assay [7], in assay [8] and in assay [9].

In the case of `Cc1noc(NS(=O)(=O)c2ccc(N)cc2)c1C`, the Potency entry in [1], in assay [2], in assay [3], in assay [4], in assay [5] and in [6] was “inactive” in each case. In addition, the outcome in assay [7], in assay [8] and in assay [9] was inactive.

Consider `c1ccc2[nH]ccc2c1`, for which the Potency result in assay [1], in [2], in [3], in assay [4], in assay [5] and in [6] was “inactive” throughout. The outcome in assay [7], in assay [8] and in assay [9] was inactive.

With `NNC(=O)c1ccncc1`, the Potency result in [1], in assay [2], in assay [3], in [4], in assay [5] and in assay [6] was “inactive” throughout. Besides, the result in [7], in assay [8] and in [9] was inactive.

Consider `Oc1ccc(/C=C/c2cc(O)cc(O)c2)cc1`, for which the Potency is 54.5 µM (active) in assay [1]; 2.54 µM (active) and 2.46 µM (active) and 3.06 µM (active) in assay [2]; “inactive and 54.5 µM (active)” in assay [3]; 24.3 µM (active) in [4]; 2.11 µM (active) and 692 nM (active) and 969 nM (active) in assay [6]. Further, the Potency entry in assay [5] was “inactive”. Also, the result in assay [7], in [8], in assay [10] and in assay [9] was inactive.

Consider `CC(=O)Nc1nnc(S(N)(=O)=O)s1`, for which the Potency result in assay [1], in [2], in [3], in [4], in [5] and in [6] was “inactive” throughout. For the same molecule, the result in [7], in [8], in assay [10] and in assay [9] was inactive.

As for `Cc1ccccc1C(OCCN(C)C)c1ccccc1` (stereo not drawn), the Potency result in [2], in assay [3], in assay [4] and in assay [5] was “inactive” each time. Moreover, the outcome in assay [7], in [8] and in assay [9] was inactive.

As for `O=S(=O)(O)c1ccc2cc(O)ccc2c1`, the Potency entry in [1], in assay [2], in assay [3], in assay [4], in assay [5] and in [6] was “inactive” each time. Besides, the molecule was called inactive in assay [7], in [8] and in assay [9].

On to `Cc1ccc(S(=O)(=O)NC(=O)NN2CCCCCC2)cc1`, for which the Potency entry in [2], in [3], in [4], in [5] and in assay [6] was “inactive” each time. Moreover, the outcome in [7], in assay [8] and in [9] was inactive.

With `O=C(O)CCCCC(=O)O`, the Potency entry in assay [1] and in assay [3] was “inactive” in each case. Besides, the molecule was classed as inactive in [7], in assay [8] and in assay [9].

Turning to `O=C(c1ccccc1)C(O)c1ccccc1` (stereo not drawn), the Potency entry in assay [2], in assay [3] and in assay [4] was “inactive” each time. Further, the call in [7], in [8], in [10] and in assay [9] was inactive.

With `CCCC(CCC)C(=O)O`, the Potency entry in assay [2], in [4], in assay [5] and in assay [6] was “inactive” throughout. The result in assay [7], in assay [8] and in assay [9] was inactive.

Regarding `OCCc1ccccc1`, the Potency result in [1], in [3], in assay [4], in assay [5] and in [6] was “inactive” each time. The call in [7], in assay [8] and in [9] was inactive.

Take `O=C(c1ccccc1)c1ccccc1`: the Potency result in assay [1], in assay [3] and in assay [5] was “inactive” each time. Further, the molecule was called inactive in assay [7], in [8] and in [9].

Turning to `O=C(O)c1cccnc1`, the Potency result in assay [4], in assay [5] and in [6] was “inactive” in each case. Also, the result in assay [7], in assay [8] and in assay [9] was inactive.

Regarding `NS(=O)(=O)c1cc(C(=O)O)c(NCc2ccco2)cc1Cl`, the Potency result in [2], in assay [4] and in assay [5] was “inactive” throughout. For the same molecule, the outcome in assay [7], in [8], in assay [10] and in assay [9] was inactive.

Consider `O=S(=O)(O)NC1CCCCC1`, for which the Potency entry in assay [4] and in assay [5] was “inactive” throughout. The outcome in assay [7], in [8] and in assay [9] was inactive.

With `O=C(O)CCC(=O)O`, the Potency entry in assay [2], in [3], in assay [4], in assay [5] and in assay [6] was “inactive” throughout. The outcome in assay [7], in [8], in assay [10] and in assay [9] was inactive.

On to `C1N2CN3CN1CN(C2)C3`, for which the Potency entry in assay [1], in assay [2], in assay [3], in assay [4], in assay [5] and in [6] was “inactive” throughout. Also, the call in assay [7], in [8] and in assay [9] was inactive.

For `NC(N)=O`, the Potency result in assay [2], in assay [3], in [4], in assay [5] and in assay [6] was “inactive” throughout. Moreover, the outcome in assay [7], in [8], in assay [10] and in assay [9] was inactive.

(Values after PubChem BioAssay (Tox21).)
